Compound activity from PubChem.
nsP2pro primary: Primary qHTS for inhibitors of NSP2Pro chikungunya virus (CHIKV); Polyprotein P1234 (Chikungunya virus (strain S27-African prototype)), Q8JUX6; FRET peptide cleavage, nsP2pro, fluorescence 1 h; 31,000 compounds, 1.1% hits; Potency, µM (top dose mostly 24.9 µM), most hits filed as inhibitors; AID 1964107, 2024; note: nearly all actives have a fitted effect of over 60% in size
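FRET cleavage of 2.5 uM peptide 2 by 150 nM CHIKV protease domain at pH 8.0 (Tris, Tween 20). Compounds at 7 concentrations (up to 25 uM) preincubated 15 min. Fluorescence read after 1 h at room temperature.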
nsP2 cell sec: Secondary cell base assay for inhibitors of NSP2Pro Chikungunya virus (CHIKV) | shares compounds with nsP2pro primary | cell-based CHIKV nsP2 protease reporter assay | Potency, µM (series often up to 51.1 µM), actives largely listed as inhibitors | 450 compounds, 10% hits | AID 1964100, 2024; note: nearly all actives have a fitted effect of over 70% in size
Target sequence (Q8JUX6 220-798 limits assumed): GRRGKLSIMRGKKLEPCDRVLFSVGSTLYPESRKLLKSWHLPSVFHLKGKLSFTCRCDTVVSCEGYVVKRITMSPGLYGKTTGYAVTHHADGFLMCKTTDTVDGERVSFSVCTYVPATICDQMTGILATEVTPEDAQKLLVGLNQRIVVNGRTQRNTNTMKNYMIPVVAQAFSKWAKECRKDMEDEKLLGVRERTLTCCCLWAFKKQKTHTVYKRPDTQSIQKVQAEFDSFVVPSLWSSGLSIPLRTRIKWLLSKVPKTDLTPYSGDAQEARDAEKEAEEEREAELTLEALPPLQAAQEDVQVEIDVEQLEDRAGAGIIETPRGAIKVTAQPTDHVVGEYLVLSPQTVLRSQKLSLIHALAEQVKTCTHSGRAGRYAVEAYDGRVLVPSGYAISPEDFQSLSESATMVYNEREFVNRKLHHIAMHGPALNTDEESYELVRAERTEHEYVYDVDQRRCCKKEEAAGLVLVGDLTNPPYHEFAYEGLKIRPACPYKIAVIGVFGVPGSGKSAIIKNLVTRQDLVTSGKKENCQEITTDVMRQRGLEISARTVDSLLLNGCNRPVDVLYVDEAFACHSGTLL
NSP2 full ctr: Selectivity profile for inhibitors of NSP2Pro chikungunya virus (CHIKV): Full length NSP2 enzyme counterscreen (CHIKV-NSP2); Full-length CHIKV NSP2 protease enzymatic counterscreen; shares compounds with nsP2pro primary; Potency, µM (series often up to 50.7 µM), most hits filed as inhibitors; AID 1964101, 2024; 410 compounds, 39% hits; note: nearly all actives have a fitted effect of over 65% in size
Furin counter: Selectivity profile for inhibitors of NSP2Pro chikungunya virus (CHIKV): Human furin counterscreen; shares compounds with nsP2pro primary; Recombinant human furin enzymatic counterscreen, fluorogenic substrate; Potency, µM (doses to about 50.6 µM), usual class: inhibitors; 410 compounds, 6% hits; AID 1964102, 2024
NS23 peptide cs: Selectivity profile for inhibitors of NSP2Pro chikungunya virus (CHIKV): Endogenous NS2/3 peptide Counterscreen | shares compounds with nsP2pro primary | Purified CHIKV nsP2 protease, endogenous NS2/3 peptide cleavage | Potency, µM (titrated, usually from 51 µM), actives largely listed as inhibitors | 410 compounds, 34% hits | AID 1964103, 2024; note: nearly all actives have a fitted effect of over 55% in size
Papain counter: Selectivity profile for inhibitors of NSP2Pro chikungunya virus (CHIKV): Papain Counterscreen. shares compounds with nsP2pro primary. purified papain protease activity, enzymatic inhibition. Potency, µM (titrated, usually from 51 µM), actives largely listed as inhibitors. 410 compounds, 5% hits. AID 1964104, 2024
nsP2pro conf qHTS: Confirmatory qHTS for inhibitors of NSP2Pro chikungunya virus (CHIKV). Potency, µM (titrated, usually from 25.5 µM), most hits filed as inhibitors. 410 compounds, 43% hits. CHIKV nsP2 protease enzymatic activity, qHTS. shares compounds with nsP2pro primary; note: nearly all actives have a fitted effect of over 75% in size
HCV NS3 counter: Selectivity profile for inhibitors of NSP2Pro chikungunya virus (CHIKV): NS34A-HCV Counterscreen; shares compounds with nsP2pro primary; HCV NS3/4A protease biochemical counterscreen; Potency, µM (highest dose often 50.9 µM), usual class: inhibitors; 410 compounds, 20% hits; AID 1964106, 2024; note: nearly all actives have a fitted effect of over 55% in size
Numbers stand for hits; [ ] = dose if it differs, or a comment. The sample as a whole holds a higher share of hits than the screen did. Calls come from the whole dose curve.

What do the screens show for `Cc1nc(C2CCCN2Cc2ccc(-c3ccn[nH]3)o2)cs1` (stereo unspecified)?
nsP2pro primary: 8.9µM; nsP2 cell sec: inactive; NSP2 full ctr: inconclusive; Furin counter: inactive; NS23 peptide cs: inconclusive; Papain counter: inactive; nsP2pro conf qHTS: inconclusive; HCV NS3 counter: inconclusive

How did Cc1ccnc(NC(=S)N2CCN(c3ccc(C(F)(F)F)cc3[N+](=O)[O-])CC2)c1 do in these assays?
nsP2pro primary: inactive

What do the screens show for `N=c1sc2c(n1CC(=O)c1ccc([N+](=O)[O-])cc1)CCCC2`?
nsP2pro primary: inactive

What do the screens show for `COc1ccccc1NC(=O)C1=C(C)Nc2ncnn2C1c1ccccc1C(=O)O` (stereo unspecified)?
nsP2pro primary: inactive

Results for CCc1ccc(NS(=O)(=O)c2ccc3[nH]c4c(c3c2)CCCCCC4)cc1 ?
nsP2pro primary: inactive

How did CCCSc1ncc(Cl)c(C(=O)N(Cc2ccc(Cl)cc2)Cc2ccco2)n1 do in these assays?
nsP2pro primary: inactive

Results for Cc1ccc(S(=O)(=O)c2cnc(SCC(=O)Nc3ccc4c(c3)OCCO4)[nH]c2=O)cc1Cl ?
nsP2pro primary: inactive

Results for COc1ccccc1NC(=O)C1=C(C)Nc2nc(-c3ccco3)nn2C1c1ccccc1F (stereo unspecified) ?
nsP2pro primary: inconclusive; nsP2 cell sec: inactive

Results for CC(C)(C)C1CCC(C(=O)Nc2ccc(S(=O)(=O)Nc3nccs3)cc2)CC1 (stereo unspecified) ?
nsP2pro primary: inactive

What do the screens show for `COc1cnc(-n2cnc(C)n2)c2[nH]cc(C(=O)C(=O)N3CCN(C(=O)c4ccccc4)CC3)c12`?
nsP2pro primary: inactive

How did Cc1csc2c(N[C@@H](C)CN3CCN(S(=O)(=O)c4ccc(Cl)c(Cl)c4)CC3)ncnc12 do in these assays?
nsP2pro primary: inactive

What do the screens show for `CC(C)c1ccc(S(=O)(=O)c2cnc(SCC(=O)Nc3ccc4c(c3)OCCO4)[nH]c2=O)cc1`?
nsP2pro primary: 4µM; nsP2 cell sec: inconclusive; NSP2 full ctr: inactive; Furin counter: inactive; NS23 peptide cs: inactive; Papain counter: inconclusive; nsP2pro conf qHTS: inactive; HCV NS3 counter: inactive

What do the screens show for `NC(Cc1c[nH]c2ccc(O)cc12)C(=O)O` (stereo unspecified)?
nsP2pro primary: inconclusive; nsP2 cell sec: inactive; NSP2 full ctr: inactive; Furin counter: inactive; NS23 peptide cs: inactive; Papain counter: inactive; nsP2pro conf qHTS: inactive; HCV NS3 counter: inactive

Results for O=C(Nc1ccccc1)c1cnc(N2CCCCC2)c2ccccc12 ?
nsP2pro primary: inactive

How did CCOC(=O)c1c(NC(=O)c2nc(S(C)(=O)=O)ncc2Cl)sc(C(C)=O)c1C do in these assays?
nsP2pro primary: inconclusive; nsP2 cell sec: 3.7µM; NSP2 full ctr: inconclusive; Furin counter: inactive; NS23 peptide cs: 4.6µM; Papain counter: inactive; nsP2pro conf qHTS: inactive; HCV NS3 counter: inconclusive

How did Nc1nc2c(c(=O)[nH]1)C[C@@H](CCc1ccc(C(=O)N[C@@H](CCC(=O)O)C(=O)O)cc1)CN2 do in these assays?
nsP2pro primary: inactive

Results for COc1c(CCC(=O)O)cccc1O[C@@H]1O[C@H](CO)[C@@H](O)[C@H](O)[C@H]1O ?
nsP2pro primary: inactive

How did Cc1cc(-c2nnc3n2CCCCC3)c(C)n1-c1ccncc1 do in these assays?
nsP2pro primary: inactive

How did Cc1ccc(CNc2ncnc3ccc(-c4ccc(C(=O)N(C)C)o4)cc23)o1 do in these assays?
nsP2pro primary: inactive

Results for CN[C@H](C(=O)N[C@H](C(=O)N(C)[C@H](/C=C(\C)C(=O)O)C(C)C)C(C)(C)C)C(C)(C)c1ccccc1 ?
nsP2pro primary: inactive

Results for Cc1cccc(NC(=O)N2CCCC(Cc3noc(-c4cnccn4)n3)C2)c1 (stereo unspecified) ?
nsP2pro primary: inactive

What do the screens show for `Clc1cc(Cl)c(OCC#CI)cc1Cl`?
nsP2pro primary: 4.4µM; nsP2 cell sec: inconclusive; NSP2 full ctr: 7.1µM; Furin counter: 9µM; NS23 peptide cs: 5µM; Papain counter: inactive; nsP2pro conf qHTS: 2.2µM; HCV NS3 counter: inactive

Results for CC1=C(C(=O)n2ccc3ccccc32)C(c2ccccc2Br)N=C(Nc2nc3ccccc3o2)N1 (stereo unspecified) ?
nsP2pro primary: inactive

What do the screens show for `Cc1csc(CNc2ncnc3ccc(-c4ccc(C(=O)O)o4)cc23)n1`?
nsP2pro primary: inactive

How did CC(C)(O)C1OC1C1=CC(=O)C2(C)OC2C1O (stereo unspecified) do in these assays?
nsP2pro primary: 9.9µM; nsP2 cell sec: inactive; NSP2 full ctr: 4.6µM; Furin counter: inactive; NS23 peptide cs: inconclusive; Papain counter: 10µM; nsP2pro conf qHTS: 5µM; HCV NS3 counter: inconclusive

Results for C/C=C(\C)C(=O)OC1C[C@@]2(COC(C)=O)O[C@H]2/C=C\[C@@]2(C)O[C@@H]2[C@H]2OC(=O)C(COC(C)=O)=C12 (stereo partly specified) ?
nsP2pro primary: 3.4µM; nsP2 cell sec: inactive; NSP2 full ctr: inconclusive; Furin counter: inactive; NS23 peptide cs: inconclusive; Papain counter: inactive; nsP2pro conf qHTS: 3.5µM; HCV NS3 counter: inconclusive

How did CCCCc1ccc(NS(=O)(=O)c2ccc(F)cc2)cc1 do in these assays?
nsP2pro primary: inactive

How did Cc1cnc(-c2ccccc2C(C)C)nc1NCc1ccc(-c2ccc(F)nc2)cc1 do in these assays?
nsP2pro primary: inactive

What do the screens show for `COc1ccc(-n2nc(C(=O)O)c(=O)n(C)c2=O)cc1`?
nsP2pro primary: inactive

Results for CC(=O)N1CCCC(c2nc(-c3ccc4nc[nH]c4c3)no2)C1 (stereo unspecified) ?
nsP2pro primary: inactive

Results for COc1ccc(C=CC(=O)O)cc1 ?
nsP2pro primary: inactive

How did CC(=O)Nc1sc2c(c1-c1ccc(N3CCN(C)CC3)cc1)CCNC2 do in these assays?
nsP2pro primary: inactive

What do the screens show for `O=C(NCc1ccc(Cl)cc1)c1ccc2nnc(-c3cc[nH]c3)n2c1`?
nsP2pro primary: inactive
